In the supplement of paper PMC11417369:
± gives the standard deviation of the averaged measurements. Over roughly 25,000 sequences, “ln(normalized median fluorescence intensity)” has its median near 10; the highest 2% begin near 12. For the sample, the highest values were picked, then their nearest neighbours and some sequences at random.

system: PfAP2-G AP2 domain (GST-tagged); assay: gcPBM binding intensity (ln(normalized median fluorescence intensity)); higher = stronger DNA binding
In short: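 Using an Agilent 4 × 180k array, primer-extended double-stranded 36-bp intergenic genomic probes and negative controls were exposed for 1 h to GST-fused P. falciparum DNA-binding domains expressed in E. coli. Binding was carried out in 1× PBS with 1% milk, 0.2 mg/ml BSA, 0.5% salmon testes DNA and 0.03% Triton X-100, and protein was detected with Alexa488 anti-GST antibody and a 488 nm scan. Binding intensity is the highest Masliner-normalised natural-log median intensity across replicate spots of either probe orientation.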

| Sequence | gcPBM binding intensity (ln) |
| --- | --- |
| TAAATAAATATATGTACACACACAAATATATACATA [CACACA_site8577] | 11.4 ± 0.73 |
| ATGTGTTGGGAAAAGGCATGCACTTTTTTTTTTTTT [TGCATGCA_site707] | 10.2 ± 0.11 |
| GTACAGATGTAGTATGCATGTAATTATATATAAATT [TGCATGCA_site292] | 11.1 ± 0.47 |
| TTTTTTTTATTAAAAAGTACTAAACAAATTATATAT [XGTACX_site121] | 11.1 ± 0.73 |
| CACTTTATACGTAATTGTACTTTTTCTTTTTTTTAT [XGTACX_site3175] | 11.5 ± 0.86 |
| TCTTTAAATTTCTCAACACACAGTTATAAAAAATAA [CACACA_site2856] | 9.8 ± 0.085 |
| ATTCTAAATTAAAATACACACATATATACATAATAT [CACACA_site2792] | 9.985 ± 0.021 |
| TTTCCCTTAAATTAATGTACATAAATTGAAAATACC [XGTACX_site1602] | 11.3 ± 0.77 |
| AAACGATTAATGTGTACACACATAGTTATAAACCTA [CACACA_site2110] | 11.6 ± 0.91 |
| TTAACTTATTTGTAAAGTACATTAATAAAAAGAAAA [XGTACX_site1588] | 11.1 ± 0.42 |
| TCCTCTTTTATTTTTACACACGCGTAAACATATATA [CACACA_site667] | 10.5 ± 0.4 |
| ATATATGACAAATGTAGTACAAATTATTGTATCATA [XGTACX_site3675] | 11.4 ± 0.76 |
| ATACATAAATTTTGTACACACAAAAAAAAAAAAGCT [CACACA_site1351] | 11.2 ± 0.87 |
| AAAGAAGGGGGGGGAAAAAAAAATAAAAGAGGAAAA [XGTACX_negctrl_site92] | 11 ± 0.77 |
| ATAAAATAAATATAACCACACACGAAAGAGAGAGAA [CACACA_site9075] | 10.09 ± 0.057 |
| TTAAGAAACAAAGAAAGTACACAACATAATATAGAA [XGTACX_site477] | 11.4 ± 0.69 |
| CATATTGGTATGCTCATGCACTTTTATTTTGTTATT [GTGCAC_site9553] | 10.2 ± 0.13 |
| TTTTTCATAAAAAAATAAAAAAAATTAACATAGAAA [XGTACX_negctrl_site11] | 9.95 ± 0.26 |
| AAAAAAAAAAAACATACACACATACATACAGATATA [CACACA_site4681] | 9.94 ± 0.13 |
| TAAAATAAAAATTAAAGTACATATGTATATATATAT [XGTACX_site3984] | 11.1 ± 0.88 |
| TACAAATTAATATGTACACACAAATATAAATATGTA [CACACA_site7016] | 11.5 ± 0.98 |
| AATAAATATATGTACACACACAAATATATACATATC [CACACA_site1903] | 11.3 ± 0.63 |

| Sequence | gcPBM binding intensity (ln) |
| --- | --- |
| TGATAATAAGCATACACACACACACTAAAAAAAAAA [CACACA_site6478] | 10.3 ± 0.43 |
| TAAATACATAGATGTACACACATTACAGATGTACAT [CACACA_site4692] | 11.7 ± 0.98 |
| GAAAATTTTTGGTGTACACAAAAAAATCCAAAAAAA [CACACA_site5042] | 11.7 ± 0.87 |
| ATATATATATTAACAATACACACGTGTATACCTTAT [CACACA_site2217] | 10.38 ± 0.078 |
| CTATCATATTTATGCACACAAAAATAATTAATTCGT [CACACA_site2614] | 10.2 ± 0.23 |
| ATTAGAGAATCGTAACCCAAATGAACATACTTAAAT [GTGCAC_negctrl_site363] | 10.04 ± 0.035 |
| ATATATATATAAAGGAGTACATACATTAAAAAAAAA [XGTACX_site1095] | 11.7 ± 1 |
| AAATTTAAATAATGTGCGCATCTTAATATATATAAG [GTGCAC_site9890] | 10.2 ± 0.13 |
| GACATTAATTATTTGACACACGACTGGGTGGTGATT [CACACA_site306] | 10.09 ± 0.021 |
| TTCCCTTTTGTAAAATGTACATATATATTTAAACAA [XGTACX_site3263] | 11.2 ± 0.54 |
| AAGTATAAATTAAAATGTACTTATAAAAAAAAAGAA [XGTACX_site7028] | 11.2 ± 0.72 |
| AAATAAATCTTATGCACACAAATAATTAATTAAACA [CACACA_site1693] | 10.06 ± 0.014 |
| AAAAAAAAAAAGTACACACATACATATAAATATATA [CACACA_site1809] | 11.6 ± 0.95 |
| TATTATATTATGTGATGTACATATTTATATAGGCCC [XGTACX_site4746] | 11.2 ± 0.8 |
| ATACAGATAGGATGCACACATAATTCAAATACAATA [CACACA_site4531] | 10.2 ± 0.13 |
| ATTTATATATTTATACGTACTTATATATTGTTACAT [XGTACX_site6254] | 11.2 ± 0.73 |
| ATATATATATATATATGTACACATATATTTCTTTTC [XGTACX_site3443] | 11.4 ± 0.91 |
| CAAACAAACGGACACACACACACACCCAAAAATGAT [CACACA_site5363] | 11.2 ± 0.69 |
| TAAAACATATATACAAGTACACAAAGGATATATATA [XGTACX_site3710] | 11.4 ± 0.95 |
| ATATAATAAACGTGTACACAATTAAATTATTATATA [CACACA_site5017] | 11.7 ± 1.1 |
| AAAAAAAATATATAAACACACATATTTATATACTCA [CACACA_site4984] | 9.665 ± 0.092 |
| TGTAGTTTTTATTTATGTACGCATAACATAATTTAA [XGTACX_site104] | 11.6 ± 0.7 |
